Reference: PubChem BioAssay AID1159580 (chemical genetic matrix, 2015)
The campaign covered roughly 5,500 compounds. About 2,000 (36%) were called active. About 18% were inconclusive and are not listed. Cut-off read from the data, not from the text of the source: active = normalized growth mostly below about 0.91 (no sharp cut-off); inconclusive = no clear call, values can overlap the other calls; inactive = mostly above about 0.92. The list shows a part of the results.

Assay: chemical genetic growth profiling, strain panel (AID 1159580);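 note: tested at 20 µM; growth read once vehicle control cultures reached saturation at 30 °C; 1 = growth at the plate median or of vehicle wells; lower values mean less growth of the strain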
Conditions: S. cerevisiae deletion strains, growth OD
[1] = locus YAR019C, strain CDC15, active compounds read low
[2] = locus YBL105C, strain PKC1, active compounds read low
[3] = locus YBR135W, strain CKS1, active compounds read low
[4] = locus YBR136W, strain MEC1, active compounds read low
[5] = locus YBR160W, strain CDC28, active compounds read low
[6] = locus YDL017W, strain CDC7, active compounds read low
[7] = locus YDL028C, strain MPS1, active compounds read low
[8] = locus YDL101C, strain DUN1, active compounds read low
[9] = locus YDL108W, strain KIN28, active compounds read low
[10] = locus YDL132W, strain cdc53, active compounds read low
[11] = locus YDL214C, strain PRR2, active compounds read low
[12] = locus YDR052C, strain DBF4, active compounds read low
[13] = locus YDR054C, strain cdc34, active compounds read low
[14] = locus YDR226W, strain ADK1, active compounds read low
[15] = locus YDR477W, strain SNF1, active compounds read low
[16] = locus YER123W, strain YCK3, active compounds read low
[17] = locus YER133W, strain GLC7, active compounds read low
[18] = locus YFL009W, strain cdc4, active compounds read low
[19] = locus YFL029C, strain CAK1, active compounds read low
[20] = locus YFR003C, strain YPI1, active compounds read low
[21] = locus YFR019W, strain FAB1, active compounds read low
[22] = locus YFR028C, strain CDC14, active compounds read low
[23] = locus YGR040W, strain KSS1, active compounds read low
[24] = locus YGR052W, strain FMP48, active compounds read low
[25] = locus YGR092W, strain DBF2, active compounds read low
[26] = locus YHR030C, strain SLT2, active compounds read low
[27] = locus YHR079C, strain IRE1, active compounds read low
[28] = locus YHR082C, strain KSP1, active compounds read low
[29] = locus YHR205W, strain SCH9, active compounds read low
[30] = locus YIL147C, strain SLN1, active compounds read low
[31] = locus YJL095W, strain BCK1, active compounds read low
[32] = locus YJL128C, strain PBS2, active compounds read low
[33] = locus YJL157C, strain FAR1, active compounds read low
[34] = locus YJR016C, strain ILV3, active compounds read low
[35] = locus YJR066W, strain TOR1 (second series), active compounds read low
[36] = locus YJR066W, strain TOR1, active compounds read low
[37] = locus YKL048C, strain ELM1, active compounds read low
[38] = locus YKL067W, strain YNK1, active compounds read low
[39] = locus YKL101W, strain HSL1, active compounds read low
[40] = locus YKL193C, strain SDS22, active compounds read low
[41] = locus YKL203C, strain TOR2, active compounds read low
[42] = locus YLR113W, strain HOG1, active compounds read low
[43] = locus YLR133W, strain CKI1, active compounds read low
[44] = locus YLR403W, strain SFP1, active compounds read low
[45] = locus YML070W, strain DAK1, active compounds read low
[46] = locus YMR001C, strain CDC5, active compounds read low
[47] = locus YMR205C, strain PFK2 (second series), active compounds read low
[48] = locus YMR277W, strain FCP1, active compounds read low
[49] = locus YNL006W, strain LST8, active compounds read low
[50] = locus YNL020C, strain ARK1, active compounds read low
[51] = locus YNL161W, strain CBK1, active compounds read low
[52] = locus YNL183C, strain NPR1, active compounds read low
[53] = locus YNL207W, strain RIO2, active compounds read low
[54] = locus YNL222W, strain SSU72, active compounds read low
[55] = locus YNL307C, strain MCK1 (second series), active compounds read low
[56] = locus YOL078W, strain AVO1, active compounds read low
[57] = locus YOL136C, strain PFK27, active compounds read low
[58] = locus YOR061W, strain CKA2, active compounds read low
[59] = locus YOR119C, strain RIO1, active compounds read low
[60] = locus YOR231W, strain MKK1, active compounds read low
[61] = locus YOR329C, strain SCD5, active compounds read low
[62] = locus YPL031C, strain PHO85, active compounds read low
[63] = locus YPL153C, strain RAD53, active compounds read low
[64] = locus YPL204W, strain HRR25, active compounds read low
[65] = locus YPL209C, strain IPL1, active compounds read low
[66] = locus YPL256C, strain CLN2, active compounds read low
[67] = locus YPR025C, strain CCL1, active compounds read low
[68] = locus YPR106W, strain ISR1, active compounds read low
[69] = locus YPR111W, strain DBF20, active compounds read low
[70] = strain NNK1, active compounds read low
[71] = strain TSCII, active compounds read low

Measured: normalized growth

FC(F)(F)Sc1ccc(OCc2n[nH]c(=S)n2-c2ccccc2)cc1
inactive: [1] 0.989 | [2] 0.983 | [3] 0.988 | [4] 0.983 | [5] 0.988 | [6] 0.987 | [7] 0.986 | [8] 0.981 | [9] 0.987 | [10] 0.993 | [11] 0.945 | [12] 0.989 | [13] 0.978 | [14] 0.981 | [15] 0.943 | [16] 0.873 | [17] 0.911 | [18] 0.983 | [19] 0.989 | [20] 0.988 | [21] 0.936 | [22] 0.993 | [23] 0.949 | [24] 0.939 | [25] 0.874 | [27] 0.896 | [28] 0.963 | [29] 0.957 | [30] 0.984 | [31] 0.917 | [32] 0.94 | [33] 0.92 | [34] 0.984 | [35] 0.906 | [36] 0.945 | [37] 0.953 | [38] 0.934 | [39] 0.891 | [40] 0.994 | [41] 0.961 | [43] 0.938 | [44] 0.954 | [45] 0.92 | [46] 0.991 | [47] 0.946 | [48] 0.992 | [49] 0.986 | [50] 0.904 | [51] 0.986 | [52] 0.879 | [53] 0.985 | [54] 0.99 | [55] 0.91 | [56] 0.996 | [57] 0.931 | [58] 0.971 | [59] 1 | [60] 0.907 | [61] 0.985 | [62] 0.909 | [63] 0.916 | [64] 0.893 | [65] 0.984 | [67] 0.989 | [68] 0.979 | [69] 0.959 | [70] 0.977 | [71] 0.983
active: [26] 0.814 | [42] 0.82 | [66] 0.82

FC(F)(F)Oc1ccc(OCc2n[nH]c(=S)n2-c2ccc(Cl)cc2)cc1
inactive: [1] 0.984 | [2] 0.986 | [3] 0.989 | [4] 0.996 | [5] 0.991 | [6] 0.995 | [7] 0.99 | [8] 0.983 | [9] 0.987 | [10] 0.981 | [11] 1 | [12] 0.987 | [13] 0.989 | [14] 0.98 | [15] 0.994 | [16] 0.889 | [17] 1 | [18] 0.988 | [19] 0.985 | [20] 0.987 | [21] 0.988 | [22] 0.989 | [23] 1.01 | [24] 1.1 | [25] 0.944 | [26] 0.967 | [27] 1.07 | [28] 1.05 | [29] 1.01 | [30] 0.988 | [31] 1.15 | [32] 0.956 | [33] 1 | [34] 0.996 | [35] 0.986 | [36] 1.13 | [37] 0.965 | [38] 1.02 | [39] 0.986 | [40] 0.982 | [41] 1.05 | [42] 1.07 | [43] 1 | [44] 1 | [45] 1.01 | [46] 0.983 | [47] 1.01 | [48] 0.99 | [49] 0.986 | [50] 0.994 | [51] 0.989 | [52] 1.12 | [53] 0.99 | [54] 0.985 | [55] 0.999 | [56] 0.986 | [57] 0.994 | [58] 1.01 | [59] 1.02 | [60] 1.09 | [61] 0.99 | [62] 0.973 | [63] 0.983 | [64] 0.975 | [65] 0.987 | [66] 1.04 | [67] 0.991 | [68] 0.996 | [69] 0.992 | [70] 0.999 | [71] 0.987

CC(C)(C)OC(=O)NCc1n[nH]c(=S)n1-c1ccccc1
inactive: locus YAL013W, strain DEP1, active compounds read low 1.03 | locus YBR229C, strain ROT2, active compounds read low 1.01 | [8] 1.02 | locus YDL134C, strain PPH21, active compounds read low 1.01 | locus YDR150W, strain NUM1, active compounds read low 1 | locus YEL061C, strain CIN8, active compounds read low 0.993 | locus YGR078C, strain PAC10, active compounds read low 1.01 | locus YGR229C, strain SMI1, active compounds read low 0.999 | [26] 1.09 | locus YHR087W, strain rtc3, active compounds read low 1.01 | locus YJR043C, strain POL32, active compounds read low 1.04 | locus YJR075W, strain HOC1, active compounds read low 0.995 | locus YLR039C, strain RIC1, active compounds read low 0.998 | locus YLR058C, strain SHM2 (second series), active compounds read low 1.02 | locus YLR085C, strain ARP6, active compounds read low 1.02 | locus YLR262C, strain YPT6, active compounds read low 1.07 | locus YML094W, strain GIM5, active compounds read low 1.01 | locus YMR219W, strain ESC1, active compounds read low 1.01 | locus YMR263W, strain SAP30, active compounds read low 1.01 | locus YNL153C, strain GIM3, active compounds read low 0.958 | locus YNL298W, strain CLA4 (second series), active compounds read low 1.06 | locus YNL322C, strain KRE1, active compounds read low 0.999 | locus YNR030W, strain Alg12, active compounds read low 1.01 | locus YPL055C, strain LGE1, active compounds read low 1.02 | locus YPL241C, strain CIN2, active compounds read low 0.994 | locus YPR135W, strain CTF4, active compounds read low 1.12
